# Experimental data: PubChem BioAssay (NCATS)
# Records with an inconclusive call do not appear. A number with no mark means an inactive call. Calls of active or inactive are those of the source. Calls come from the whole dose curve; as a rule, active = well fitted curve in the direction sought with a large enough effect; inconclusive = small, poorly fitted or top-dose-only effect, or another doubt; inactive = no such curve, though single readings can be large; an effect the other way counts as inactive or inconclusive. Non-standard residues stand in square brackets, D forms with d. Residues, ends and D or L forms follow the SMILES beside them. Peptide text beside a SMILES is read from it. *: point of attachment. Sta = CC(C)C[C@H](N)[C@@H](O)CC(=O)O; Isovaleryl = CC(C)CC(=O)*
# Assay: qHTS assay to identify small molecule inhibitors of chordoma cells - UCH-1 (AID 1259355); note: nearly all actives have a fitted effect of over 55% in size
# Conditions: UCH-1 chordoma viability, CellTiter-Glo, 48 h, combination, with auranofin plus four topoisomerase inhibitors; series mostly up to 46.1 µM; activity, negative = inhibition: at the top concentration
# Method in brief: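 Screening used approved and investigational drugs in 15-point titration against 800 seeded cells per well. A fixed combination of auranofin with camptothecin, doxorubicin, rubitecan and topotecan followed compound addition, and growth was scored by CellTiter-Glo after 48hr.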
# % is set by controls: 0 for no effect and ±100 for the full control effect.
SMILES,"activity, negative = inhibition",Potency
C=CCc1cc(OC)c(O)c(C(=O)NCCO)c1,-10.4%,
COC(=O)C1=C(C)NC(C)=C(C(=O)OC(C)C)C1c1cccc2nonc12 (stereo not given),-13.9% [at 20.6 µM],
C=C(c1ccc(C(=O)O)cc1)c1cc2c(cc1C)C(C)(C)CCC2(C)C,-21.2%,
O=C(O)c1cccnc1Nc1cccc(C(F)(F)F)c1,-6.08%,
CN(C)c1ccc(O)c2c1C[C@H]1C[C@H]3[C@H](N(C)C)C(=O)C(C(N)=O)=C(O)[C@@]3(O)C(=O)C1=C2O,-5.12%,
CN1CCC(=C2c3ccccc3CCc3sccc32)CC1,-23.1%,
Cc1cc(=O)oc2cc(O)ccc12,-13.1% [at 20.6 µM],
CC1(C)CCC(C)(C)c2cc(NC(=O)c3ccc(C(=O)O)cc3)ccc21,-23.1%,
CS(=O)(=O)OCCCCOS(C)(=O)=O,-13.7%,
Clc1ccc(C(Cn2ccnc2)OCc2c(Cl)cccc2Cl)c(Cl)c1 (stereo not given),-4.32% [at 20.6 µM],
CC(=O)NC[C@H]1CN(c2ccc(N3CCOCC3)c(F)c2)C(=O)O1,-2.78%,
Cc1nc2n(c(=O)c1CCN1CCC(c3noc4cc(F)ccc34)CC1)CCCC2,-33.1%,
CCOC(=O)c1c(C)n(C)c2ccc(O)cc12,-14.4%,
CCc1nc(N)nc(N)c1-c1ccc(Cl)cc1,-9.92%,
O=C(O)c1cccc(-c2noc(-c3ccccc3F)n2)c1,-23.4%,
CCN(CC)CCOc1ccc(Cc2ccccc2)cc1,-10.2%,
NNc1nncc2ccccc12,-20.2% [at 20.6 µM],
Cn1c(NCCN(CCO)CCCc2ccc([N+](=O)[O-])cc2)cc(=O)n(C)c1=O,-19.1%,

SMILES,"activity, negative = inhibition",Potency
C[C@]12CCC(=O)C=C1CC[C@@H]1[C@H]2[C@@H](O)C[C@@]2(C)[C@H]1CC[C@]2(O)C(=O)CO,-25.7%,
Cc1cccc(C)c1OCC(=O)N[C@@H](Cc1ccccc1)[C@@H](O)C[C@H](Cc1ccccc1)NC(=O)[C@H](C(C)C)N1CCCNC1=O,-16.1%,
CC(C)CC(=O)N[C@H](C(=O)N[C@H](C(=O)N[C@@H](CC(C)C)[C@@H](O)CC(=O)N[C@@H](C)C(=O)N[C@@H](CC(C)C)[C@@H](O)CC(=O)O)C(C)C)C(C)C (Isovaleryl-VV[Sta]A[Sta]-OH),-14.9%,
CN(C)C(=O)COC(=O)Cc1ccc(OC(=O)c2ccc(N=C(N)N)cc2)cc1,5.48%,
CC1=C(C)C(=O)C(C(CCCCCC(=O)O)c2ccccc2)=C(C)C1=O (stereo not given),-6.56%,
CC(S)C(=O)NCC(=O)O (stereo not given),-1.44%,
Cc1ccc(C)c(OCCCC(C)(C)C(=O)O)c1,-1.96%,
Clc1ccc(C(Cn2ccnc2)OCc2ccsc2Cl)c(Cl)c1 (stereo not given),-6.72%,
CCCCCCCCOc1ccccc1C(=O)Nc1ccc(C(=O)OCC[N+](C)(CC)CC)cc1,-8.63%,
O=C(O)CCNC(=O)c1ccc(N=Nc2ccc(O)c(C(=O)O)c2)cc1,-10.4%,
c1ccc2[nH]c(-c3cscn3)nc2c1,-14.3%,
COC(=O)[C@H](Cc1ccccc1)NC(=O)[C@@H](N)CC(=O)O (H-Asp-Phe-OMe),,inactive
CC(C)(S)[C@@H](N)C(=O)O,9.72%,
N=C(N=C(N)N)N1CCOCC1,-8.52% [at 20.6 µM],
CCN(CC)C(=S)SSC(=S)N(CC)CC,-6.8%,
Nc1cccc2c1CN(C1CCC(=O)NC1=O)C2=O (stereo not given),-9.7%,
Nc1ccc(S(N)(=O)=O)cc1,-22.4%,

# Assay: qHTS assay to identify small molecule inhibitors of chordoma cells - UCH-2 (AID 1259356)
# Conditions: UCH-2 chordoma viability, CellTiter-Glo ATP luminescence, 48 h; series mostly up to 46.1 µM; activity change, negative = inhibition: at the top concentration
SMILES,"activity change, negative = inhibition",Potency
C=CCc1cc(OC)c(O)c(C(=O)NCCO)c1,2.24%,
COC(=O)C1=C(C)NC(C)=C(C(=O)OC(C)C)C1c1cccc2nonc12 (stereo not given),12.9% [at 20.6 µM],
C=C(c1ccc(C(=O)O)cc1)c1cc2c(cc1C)C(C)(C)CCC2(C)C,3.32%,
O=C(O)c1cccnc1Nc1cccc(C(F)(F)F)c1,0.814%,
CN(C)c1ccc(O)c2c1C[C@H]1C[C@H]3[C@H](N(C)C)C(=O)C(C(N)=O)=C(O)[C@@]3(O)C(=O)C1=C2O,-0.0978%,
CN1CCC(=C2c3ccccc3CCc3sccc32)CC1,-19.6%,
Cc1cc(=O)oc2cc(O)ccc12,1.87% [at 20.6 µM],
CC1(C)CCC(C)(C)c2cc(NC(=O)c3ccc(C(=O)O)cc3)ccc21,-1.16%,
CS(=O)(=O)OCCCCOS(C)(=O)=O,8.57%,
Clc1ccc(C(Cn2ccnc2)OCc2c(Cl)cccc2Cl)c(Cl)c1 (stereo not given),1.84% [at 20.6 µM],
CC(=O)NC[C@H]1CN(c2ccc(N3CCOCC3)c(F)c2)C(=O)O1,3.39%,
Cc1nc2n(c(=O)c1CCN1CCC(c3noc4cc(F)ccc34)CC1)CCCC2,8.7%,
CCOC(=O)c1c(C)n(C)c2ccc(O)cc12,1.87%,
CCc1nc(N)nc(N)c1-c1ccc(Cl)cc1,0.509%,
O=C(O)c1cccc(-c2noc(-c3ccccc3F)n2)c1,3.01%,
CCN(CC)CCOc1ccc(Cc2ccccc2)cc1,-2.17%,
NNc1nncc2ccccc12,-0.708% [at 20.6 µM],
Cn1c(NCCN(CCO)CCCc2ccc([N+](=O)[O-])cc2)cc(=O)n(C)c1=O,4.98%,

SMILES,"activity change, negative = inhibition",Potency
C[C@]12CCC(=O)C=C1CC[C@@H]1[C@H]2[C@@H](O)C[C@@]2(C)[C@H]1CC[C@]2(O)C(=O)CO,14%,
Cc1cccc(C)c1OCC(=O)N[C@@H](Cc1ccccc1)[C@@H](O)C[C@H](Cc1ccccc1)NC(=O)[C@H](C(C)C)N1CCCNC1=O,1.5%,
CC(C)CC(=O)N[C@H](C(=O)N[C@H](C(=O)N[C@@H](CC(C)C)[C@@H](O)CC(=O)N[C@@H](C)C(=O)N[C@@H](CC(C)C)[C@@H](O)CC(=O)O)C(C)C)C(C)C (Isovaleryl-VV[Sta]A[Sta]-OH),-8.29%,
CN(C)C(=O)COC(=O)Cc1ccc(OC(=O)c2ccc(N=C(N)N)cc2)cc1,10.2%,
CC1=C(C)C(=O)C(C(CCCCCC(=O)O)c2ccccc2)=C(C)C1=O (stereo not given),-0.0463%,
CC(S)C(=O)NCC(=O)O (stereo not given),-2.62%,
Cc1ccc(C)c(OCCCC(C)(C)C(=O)O)c1,-1.87%,
Clc1ccc(C(Cn2ccnc2)OCc2ccsc2Cl)c(Cl)c1 (stereo not given),-5.25%,
CCCCCCCCOc1ccccc1C(=O)Nc1ccc(C(=O)OCC[N+](C)(CC)CC)cc1,3.59%,
O=C(O)CCNC(=O)c1ccc(N=Nc2ccc(O)c(C(=O)O)c2)cc1,6.71%,
c1ccc2[nH]c(-c3cscn3)nc2c1,0.403%,
COC(=O)[C@H](Cc1ccccc1)NC(=O)[C@@H](N)CC(=O)O (H-Asp-Phe-OMe),,inactive
CC(C)(S)[C@@H](N)C(=O)O,0.0619%,
N=C(N=C(N)N)N1CCOCC1,-0.707% [at 20.6 µM],
CCN(CC)C(=S)SSC(=S)N(CC)CC,7.53%,
Nc1cccc2c1CN(C1CCC(=O)NC1=O)C2=O (stereo not given),6.21%,
Nc1ccc(S(N)(=O)=O)cc1,10.5%,
